# Bioassay records as filed in PubChem BioAssay.
# pAkt inh: inhibitors of Akt phosphorylation. Neuro2A IGF-stimulated pAkt S473 HTRF, 20 min; hits give low values. activity change, % for hits at 50 µM. 360,000 compounds, 0.32% hits; in the data active = activity change below about -80%; inconclusive = mostly about -51% to -80%
#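 Neuro2A cells (4,500/well, DMEM with 0.5% FBS) were treated with compound at a single 50 µM final concentration, stimulated with 6 nM IGF for 20 min at 37 °C, and lysed. Phospho-Akt Ser473 was read by HTRF as 665/615 ratio ×10^4.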
# KCNH2 3.1 block: blocks the human KCNH2 3.1 channel isoform; U2OS KCNH2 3.1, thallium flux FluxOr; hits give low values; 340,000 compounds, 0.95% hits; activity change, % (tested at about 1.8 µM); AID 720553;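 active = maximum activity change below -70%; inconclusive = maximum activity change from -70% to -50%; inactive = maximum activity change above -50%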;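 note: thallium influx rate constant from kinetic fluorescence after stimulation buffer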
#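 We transduce U2OS cells with the mutant 3.1 virus, culture them overnight, load FluxOr with Red40 quencher for 45 min, then add stimulation buffer and read kinetically for 2 min to derive a normalized rate constant.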
# RXFP1 agonist: RXFP1 (human) receptor agonism; Q9HBX9; HEK293T-RXFP1 cAMP TR-FRET, 30 min; response scale: percent of porcine relaxin response, buffer zero; Potency, µM (top dose mostly 57.5 µM), inactives show top-dose activation, usual class: activators; 370,000 compounds, 0.3% hits; AID 2676; active = well fitted activation curve with a large enough effect; inconclusive = small, poorly fitted or top-dose-only effect; note: potency is the fitted concentration of half-maximal effect; nearly all actives have a fitted effect of over 60% in size
# Target sequence (Q9HBX9 whole entry, looked up): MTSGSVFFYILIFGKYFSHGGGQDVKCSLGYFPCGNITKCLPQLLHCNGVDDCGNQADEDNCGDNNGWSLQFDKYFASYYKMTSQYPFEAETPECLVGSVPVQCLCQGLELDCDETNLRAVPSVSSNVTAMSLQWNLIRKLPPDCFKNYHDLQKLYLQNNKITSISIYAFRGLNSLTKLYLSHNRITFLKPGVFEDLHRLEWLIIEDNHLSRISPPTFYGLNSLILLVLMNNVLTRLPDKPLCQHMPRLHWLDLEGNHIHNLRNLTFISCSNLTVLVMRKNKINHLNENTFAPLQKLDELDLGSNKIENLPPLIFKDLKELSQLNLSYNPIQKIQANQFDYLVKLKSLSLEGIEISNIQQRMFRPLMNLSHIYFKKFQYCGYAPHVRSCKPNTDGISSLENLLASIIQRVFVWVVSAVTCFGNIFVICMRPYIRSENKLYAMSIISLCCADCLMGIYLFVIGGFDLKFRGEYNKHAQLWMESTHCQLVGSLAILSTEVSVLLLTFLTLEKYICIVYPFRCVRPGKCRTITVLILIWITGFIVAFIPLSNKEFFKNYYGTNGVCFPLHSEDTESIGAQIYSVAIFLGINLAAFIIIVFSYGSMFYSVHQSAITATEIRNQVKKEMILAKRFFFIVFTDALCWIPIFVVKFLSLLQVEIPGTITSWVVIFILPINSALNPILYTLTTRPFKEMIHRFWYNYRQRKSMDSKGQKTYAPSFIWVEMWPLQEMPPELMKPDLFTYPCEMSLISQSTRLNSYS
#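 HEK293T cells stably expressing RXFP1 were pretreated with the PDE4 inhibitor Ro 20174, exposed to compounds for 30 min at 37C, lysed, and cAMP was read by TR-FRET. Data normalized to buffer (basal) and 29 nM porcine relaxin (100%).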
# hERG WT inh: inhibitors of human wildtype KCNH2 potassium channel | Q12809 | U2OS, BacMam KCNH2, thallium flux FluxOr; hits give low values | activity change, % at 1.84 µM | 340,000 compounds, 0.37% hits | AID 720551;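 active = maximum activity change below -70%; inconclusive = maximum activity change between -70% and -50%; inactive = maximum activity change above -50%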
#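 U2OS cells were transduced with wild-type KCNH2 virus (2.03 x 10^8 / mL) for 4 h at room temperature, then cultured overnight at 37 C. Thallium flux was read with FluxOr dye. Rate constants were normalized to DMSO controls.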
# RXFP1 antag: blocks the human relaxin receptor RXFP1; Q9HBX9; HEK293-RXFP1, relaxin-stimulated cAMP HTRF, 30 min; hits give low values; activity change, negative = inhibition, % at 57.5 µM; 350,000 compounds, 0.59% hits;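 active = activity change of -60% or lower, but not beyond a set lower limit; inconclusive = change between -60% and -40%, or beyond the set limit; inactive = change above -40%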
# * hit, by the source's call; i = inactive; u = inconclusive; x = not tested or not shown. Shown are actives, neighbours in structure and some others; about 1.7% of the full set was active somewhere. % is set by controls: 0 for no effect and ±100 for the full control effect.
SMILES,pAkt inh,KCNH2 3.1 block,RXFP1 agonist,hERG WT inh,RXFP1 antag
CCCCC(=O)Nc1ccc(C(=O)NCCc2ccccc2)cc1,i,-3,-1%,-4,0
COc1ccc(NC(=O)c2sc3cc(C(F)(F)F)cnc3c2-c2cccs2)cc1,i,-92*,10%,9,1
COc1ccc(N2CCN(C(=O)c3cc(-c4ccc(F)cc4)[nH]c3C)CC2)cc1,i,-83*,3%,-88*,-5
COc1ccccc1C1CCN(C(=O)c2ccc(C(C)(C)C)cc2)CC1,i,-15,-1%,0,-90*
Cc1cccc(C(=O)NC(=S)NNC(=O)c2ccc(Cl)cc2)c1,i,3,0%,-8,-97*
CCn1c(SCC(=O)Nc2ccccc2-c2ccccc2)nnc1-c1ccoc1C,i,6,0%,7,3
Cc1nn(C)c(C(=O)NNC(=O)Nc2cccc(C(F)(F)F)c2)c1Cl,i,u,1%,-6,-12
c1ccc2sc(-c3ccc4c(c3)OCO4)nc2c1,-112%*,-3,7%,-3,-14
CCC(=O)c1ccc(OCC(O)CN2CCN(C(c3ccccc3)c3ccccc3)CC2)cc1 (stereo not drawn),i,-98*,0%,-88*,5
Cc1ccc(NC(=O)c2sc3nc(C)nc(N4CCN(c5ccccn5)CC4)c3c2C)c(C)c1,i,-70*,1%,-8,8
O=C(COC(=O)/C=C/c1ccc(C(F)(F)F)cc1)NC(=O)NCc1ccco1,i,-8,-1%,-7,2
O=c1cc(-c2ccccc2Cl)oc2ccc([N+](=O)[O-])c(O)c12,i,5,0%,5,x
CCCSC1=C(C#N)C(c2ccccc2C)CC(=O)N1 (stereo not drawn),i,0,3%,3,-1
CCCCOCCCNCC(=O)Nc1ccc(S(N)(=O)=O)cc1,i,-2,0%,-12,-6
COc1ccc(C(=O)C2CCCN(C3Cc4ccccc4C3)C2)c(OC)c1 (stereo not drawn),i,-4,1%,7,-65*
Cc1ccc2nc(-c3ccccc3)c(-c3ccccc3)nc2c1,i,2,6%,-1,-8
COc1ccc(OC)c(/C(O)=C/C(=O)C(=O)Nc2cc(C)cc(C)c2)c1,-106%*,-15,0%,-4,4
CCS(=O)(=O)c1ccc(-c2csc(-c3ccccc3Cl)n2)c(Cl)c1Cl,-128%*,-7,0%,-6,4
CCOC(=O)N1CCN(C(=O)c2ccc(-n3c(=S)[nH]c4ccccc4c3=O)cc2)CC1,x,2,29%,4,-107*
CCN(CC)Cc1c(C(=O)N/N=C/c2ccc(OCc3ccccc3C)cc2)nnn1-c1nonc1N,i,-96*,-2%,-123*,3
Cc1ccc(C(=O)N/C(=C\c2cccc([N+](=O)[O-])c2)C(=O)NCc2ccncc2)cc1,i,-86*,0%,11,-22
COc1ccc(CN2CCN(CCSc3ccc(C)cc3)CC2)c(OC)c1OC,i,-77*,-2%,52,-3
COc1ccccc1NC(=O)c1oc2ccccc2c1NC(=O)c1cc(OC)c(OC)c(OC)c1,-93%*,12,x,-10,-10
CS(=O)(=O)c1ccc(N)cc1,i,-6,0%,7,x
CCOC(=O)C1(CCOc2ccccc2)CCN(Cc2cccc(OC)c2)CC1,i,-116*,x,-96*,x
SMILES,pAkt inh,KCNH2 3.1 block,RXFP1 agonist,hERG WT inh,RXFP1 antag
COc1ccc(OC)c(NC(=O)COC(=O)C2CCN(C(=O)c3ccc(Cl)cc3)CC2)c1,i,-19,20%,16,5
CC(=O)c1cccc(N(C(=O)c2csnn2)C(C(=O)NC2CCCC2)c2ccccc2)c1 (stereo not drawn),i,-10,2%,2,-80*
O=c1[nH]c(=O)n(Cc2ccco2)c2c1C(C(F)(F)F)(C(F)(F)F)N=C(CCc1ccccc1)N2,i,-108*,4%,2,-10
CCOC(=O)C1(CCCc2ccccc2)CCN(Cc2nccn2CC)CC1,i,-93*,-2%,-13,-15
Cc1c(-c2ccccc2)nc2ccccc2c1C(=O)Oc1ccc([N+](=O)[O-])cc1,i,-77*,3%,-87*,4
O=S(=O)(c1ccc(Cl)cc1)N1CCN(Cc2ccncc2)CC1,i,17,2%,9,12
COc1cc(/C=C2\CCC/C(=C\c3ccc(O)c(OC)c3)C2=O)ccc1O,i,4,0%,-3,-69*
Cc1ccc(C2CC(c3ccco3)n3ncnc3N2)cc1 (stereo not drawn),i,0,2%,-6,-12
CN(C)c1ccc(/C=C2/C[N+](C)(C)C/C(=C/c3ccc(N(C)C)cc3)C2=O)cc1,i,x,x,45,-24
COc1ccc(NC2CCN(C3CC(=O)N(c4ccc(F)c(Cl)c4)C3=O)CC2)cc1 (stereo not drawn),i,-10,0%,3,-7
O=C1NC[C@H](Cc2ccccc2)N(CC2CCN(CCc3ccccc3)CC2)C1=O,i,-8,x,7,x
CC(C)/C=C1\CC/C(=C\c2ccc(N(C)C)cc2)C1=O,i,-79*,2%,-34,-10
CN(C)c1ccc(C2/C(=C(/O)c3ccc(Br)cc3)C(=O)C(=O)N2C)cc1 (stereo not drawn),i,-176*,2%,-2,7
COc1ccc(/C=N/NC(=O)c2nnn(-c3nonc3N)c2C)cc1OC,i,-2,x,4,-2
CCOC(=O)[C@]12CCCC=C1N(Cc1ccc3c(c1)OCO3)C(=O)[C@H](CC(=O)N1CCOCC1)C2,i,x,x,x,x
CC(=O)Nc1ccc(S(=O)(=O)N2CCC(C(=O)NCCc3c[nH]c4ccccc34)CC2)cc1,i,-133*,-2%,-10,-4
O=C(Cc1cccc2ccccc12)N/N=C/c1ccc(Sc2nc3ccccc3s2)o1,-112%*,-3,-1%,3,-19
O=C(NCCCn1ccnc1)Nc1ccc(Cl)cc1,i,-71*,0%,2,5
Cc1nc(-c2nc(-c3c(C(=O)NNC(=O)Nc4ccccc4)noc3C)cs2)cs1,i,-94*,5%,-77*,1
CCCS(=O)(=O)Nc1ccc(Nc2c3ccccc3nc3ccccc23)c(OC)c1,i,5,x,-4,-23
COC(=O)COc1ccc(/C=N/NC(=O)CN(c2ccccc2OC)S(=O)(=O)c2ccccc2)cc1,i,-89*,0%,-21,-7
O=c1cc(N2CCCCC2)c(-c2ccccc2)nn1Cc1ccccc1,i,-31,0%,-2,-120*
CNC(=S)N(CCc1c(C)[nH]c2ccccc12)Cc1cccnc1,i,-191*,-2%,-133*,7
